Data on 45 compounds can be found in PubChem BioAssay AID2472 (National Center for Advancing Translational Sciences (NCATS), 2010).

Each structure is given as a SMILES string. The whole screen tested about 290,000 compounds, of which about 2,000 (0.69%) were called active. Cut-off read from the data, not from the text of the source: active = activity change below about -30%; inactive = the rest, inconclusive results apart. What follows is part of a selection rich in actives, with near analogues and random picks from the rest.
% is set by controls: 0 for no effect and ±100 for the full control effect.

This assay can be described thus: qHTS Assay for Inhibitors of Fructose-1,6-bisphosphate Aldolase from Giardia Lamblia: Coupling assay counterscreen. To be noted: coupling enzyme system counterscreen, AmpLite Red fluorescence; at 58.2 µM (top of the series). The text has this:
MLPCN Grant: MH085699-01 Assay Provider: Osnat Herzberg, University of Maryland NCGC Assay Overview: The objective of this project is to obtain compounds that inhibit Giardia lamblia growth. G. lamblia is a human pathogen which afflicts impoverished nations; it is the most common cause of outbreaks of diarrhea in the United States. During the course of our study of potential drug targets in Giardia, we have identified the Class II (Zn2+ functions in electrophilic catalysis) fructose-1,6-bisphosphate aldolase (FBPA) as an excellent candidate for drug targeting. FBPA is a key glycolytic pathway enzyme, essential for G. lamblia survival. The human FBPA belongs to the Class I aldolases, which have a different substrate binding site structure and a radically different catalytic mechanism (employing a lysine-Schiff base intermediate). Therefore, affinity-based or mechanism-based inhibitors of the Giardia FBPA are expected not to interfere with the catalytic function of the human FBPA. A glyceraldehyde-3-phosphate dehydrogenase/triose phosphate isomerase/NAD/arsenate coupled assay was adapted to the 1536-well HTP format for use in the primary screen. This was done by coupling it to a diaphorase/resazurin/resorufin reaction that can be monitored by fluorescence (excitation, 544 nm; emission, 590 nm). Compounds identified in this screen will be further evaluated by coupling the […]/triose phosphate isomerase/NADH assay to a phenazine methosulfate/tetranitroblue tetrazolium color reaction. False positives due to the dehydrogenases and diaphorase inhibition will be eliminated, and selectivity assay will triage inhibitors of mammalian triose phosphate isomerase and the Class I FBPA. G. lamblia FBPA inhibitors identified by the in vitro analyses will be examined for growth inhibition of Giardia trophozoites, and for cytotoxicity in human cells. This assay specifically addresses whether activity observed in the primary screen (AID 2451) is related to inhibition of the coupling assay used, as opposed to inhibition of aldolase. Actives in this assay are considered inconclusive for activity against aldolase.
NCGC Assay Protocol: Step,Parameter,Value,Description 1,Coupling enzyme reagent,2 uL,glyceraldehyde-3-phosphate 2,Compound,23 nL,3.68 nM-57.5 uM final concentration 3,Time,10 min,RT Incubation 4,Substrate/detection Reagent,2 uL,Substrate + enzyme coupling system + AmpLite Red kit 5,Time,20 min,RT Incubation 6,Detector,525 nm/598 nm (Fluorescence),ViewLux Fluorescence Read (Read 1) Notes: 1,Medium-binding black solid-bottom Kalypsys plates. FRD or Kalypsys dispenser. 2,Compound Library (10 mM ,1:5 dilution). Pin-transferred for a [final] range of 3.68 nM-57.5 uM. 3,RT incubation 4,FRD or Kalypsys dispenser, 2 uL of reaction mixture. Bottle kept at 4C and covered in foil to protect from light. 5,RT incubation 6,ViewLux Protocol 1194; Excitation filter wheel A (525/20 Pol; BODIPY TMR FP), Emission filter wheel B (598/25 S; BODIPY TMR FP S). Keywords: Fructose-bisphosphate aldolase, FBPA , Giardia lamblia , Giardia, HTS, Inhibitors
On the technique in general: In qHTS, concentration-response curves come from the screen itself.
For the compound `COc1ccc2[nH]cc(CCNc3cc(-c4ccccc4CN(C)C)ncn3)c2c1`, the activity change, negative = inhibition was -1.84% (inactive).

Take `O=C(NC1CC1)C1=C[C@H](c2c[nH]c3ccccc23)C[C@H](OCc2ccc(CO)cc2)O1`: the activity change, negative = inhibition was -9.68% (inactive).

As to `Cc1ccc(NC(=O)CN2C(=O)NC(C)(c3ccc(Cl)cc3)C2=O)c(Br)c1` (stereo not given), the activity change, negative = inhibition was 8.8e-05% (inactive).

With `O=[N+]([O-])c1ccc(N(CCO)Cc2ccccc2)c([N+](=O)[O-])c1`, the activity change, negative = inhibition is -1.63% (inactive).

As to `CCC(=O)Nc1ccc2nn(-c3ccc(F)cc3)nc2c1`, the activity change, negative = inhibition is 0.799% (inactive).

As for `COc1cccc(-c2cc(NCCc3c[nH]c4ccc(OC)cc34)ncn2)c1`, the activity change, negative = inhibition is -31% (active).

As to `CN1c2ccc([N+](=O)[O-])cc2C(C)(C)C12C=Cc1cc(C(=O)O)ccc1O2` (stereo not given), the activity change, negative = inhibition was 6.4% (inactive).

Regarding `CCOC(=O)c1ccccc1CN1C(=O)c2ccccc2S1(=O)=O`, the activity change, negative = inhibition is -1.95% (inactive).

Take `CC1(c2ccc3ccccc3c2)NC(=O)N(CC(N)=O)C1=O` (stereo not given): the activity change, negative = inhibition was -1.62% (inactive).

`Cn1c(=O)c2cn(-c3cccc4ccccc34)cc2n(C)c1=O`: the activity change, negative = inhibition was -34.2% (active).

On to `Cc1cc(C)c(C#N)c(N2CCC(C(N)=O)CC2)n1`, for which the activity change, negative = inhibition was 0.379% (inactive).

Take `c1coc(-c2nc3nc4ccccc4n3nc2-c2ccco2)c1`: the activity change, negative = inhibition is -45.8% (active).

For `CC(c1ccccn1)N(C)C(=O)c1ccc2nc(Cc3cccc(Cl)c3)oc2c1` (stereo not given), the activity change, negative = inhibition is 1.38% (inactive).

For the compound `O=[N+]([O-])c1ccc(N/N=C/c2ccccc2)cc1`, the activity change, negative = inhibition is 1.24% (inactive).

As to `COC(=O)c1ccc(OCC(=O)NC(C)(C)C)cc1`, the activity change, negative = inhibition is -2.25% (inactive).

In the case of `COCCCNc1nc2ccccc2nc1NS(=O)(=O)c1ccc(F)cc1`, the activity change, negative = inhibition is 3.51% (inactive).

For the compound `Cc1ccc(C23CC4CC(CC(C(=O)NCC(=O)O)(C4)C2)C3)cc1`, the activity change, negative = inhibition was 6.61% (inactive).

With `N#Cc1c(-c2ccccc2)cc(-c2ccccc2)nc1SCC(=O)O`, the activity change, negative = inhibition is 5.25% (inactive).

Take `O=C(Nc1cccc2ncccc12)C(Cl)(Cl)Cl`: the activity change, negative = inhibition was 0.503% (inactive).

Turning to `CCOC(=O)c1cc2c(ccn2C)n1CC(=O)N1CCC(C)CC1`, the activity change, negative = inhibition was -41.2% (active).

For the compound `Cc1cc(Br)ccc1NC(=S)NC1CCCC1`, the activity change, negative = inhibition is 2.32% (inactive).

Regarding `COc1ccc(S(=O)(=O)N2CCCC(C(=O)NCCCn3ccnc3)C2)cc1OC` (stereo not given), the activity change, negative = inhibition was -2.16% (inactive).

In the case of `Cc1ccc(OCC(=O)NCCCNC(=O)c2cccnc2)cc1C`, the activity change, negative = inhibition is -0.615% (inactive).

Regarding `CCCN1[C@H](C(=O)OC)C[C@@]2(O)[C@@H](O)[C@@H](O)[C@@H](O)C[C@@H]12`, the activity change, negative = inhibition was -12.1% (inactive).

For `CC(C)(C)c1ccc(C(=O)NCCn2c(N)c(C#N)c3nc4ccccc4nc32)cc1`, the activity change, negative = inhibition was -0.974% (inactive).

In the case of `CN(CCc1ccccn1)C(=O)c1ccc(OC2CCN(CCc3ccccc3)CC2)cc1`, the activity change, negative = inhibition is 6.37% (inactive).

For `CC(=O)OCC(NC(=O)C(Cc1ccccc1)NC(=O)OC(C)(C)C)C1OC(n2ccc(=O)[nH]c2=O)C(OC(C)=O)C1OC(C)=O` (stereo not given), the activity change, negative = inhibition is 0.391% (inactive).

Turning to `COc1ccc(C(=O)CCc2ccccc2O)c(OC)c1`, the activity change, negative = inhibition is -0.998% (inactive).

As for `N#Cc1c(N2CCCCC2)nc(N)c2c(N)nc(SCC(=O)O)cc12`, the activity change, negative = inhibition was -31.7% (active).

As for `O=C(N/N=C/c1c(Cl)[nH]c2ccccc12)c1sc2ccccc2c1Cl`, the activity change, negative = inhibition was -8.68% (inactive).

With `CC(C)Cn1c(N)c(C(=O)NCc2cccs2)c2nc3ccccc3nc21`, the activity change, negative = inhibition was -45.5% (active).

As for `COc1ccc(N=C(C)c2sc3ccccc3c2O)cc1`, the activity change, negative = inhibition was -5.39% (inactive).

`COc1ccc(C2CC(O)(c3ccccc3)Oc3cc(C)cc(C)c32)cc1` (stereo not given): the activity change, negative = inhibition is -4.71% (inactive).

Turning to `CC(C)CCC(C)NC(=O)c1ccc2nccnc2c1` (stereo not given), the activity change, negative = inhibition was 2.87% (inactive).

Turning to `CC(=O)Nc1ccc(NC(=O)C2CCCN(S(=O)(=O)c3ccc(Cl)cc3)C2)cc1` (stereo not given), the activity change, negative = inhibition was 1.51% (inactive).

Regarding `Cc1cc(C)cc(C(=O)NCCN2CCOCC2)c1`, the activity change, negative = inhibition is 0.78% (inactive).

Take `CCOC(=O)c1c(C)[nH]c(C(=O)NCc2ccccc2OC)c1C`: the activity change, negative = inhibition was 6.66% (inactive).

With `c1ccc2c(Nc3ccncc3)nc(-c3ccc4c(c3)OCO4)nc2c1`, the activity change, negative = inhibition is -0.804% (inactive).

For the compound `COc1ccc(CC(=O)N/N=C/c2cc([N+](=O)[O-])cc(Br)c2O)cc1`, the activity change, negative = inhibition was 8.72% (inactive).

With `CCC1Sc2ccc(S(=O)(=O)CCC(=O)NCc3cccs3)cc2NC1=O` (stereo not given), the activity change, negative = inhibition was -3.89% (inactive).

As to `Cc1cc(C)c(/C=C2\C(=O)Nc3ccccc32)[nH]1`, the activity change, negative = inhibition is -3.49% (inactive).

As to `CC(C)(O/N=C(\C(=O)N[C@@H]1C(=O)N2C(C(=O)[O-])=C(C[n+]3ccccc3)CS[C@@H]12)c1csc(N)n1)C(=O)O`, the activity change, negative = inhibition is 1.97% (inactive).

Take `Cc1cc(C(=O)N/N=C/c2ccccn2)c2ccccc2n1`: the activity change, negative = inhibition is 0.262% (inactive).

Turning to `Cc1c(S(=O)(=O)O)oc2c1C(=O)C(=O)c1c-2ccc2c1CCCC2(C)C`, the activity change, negative = inhibition was -38.9% (active).

`CC(=O)Oc1cc2c(C(=O)NCCN3CCOCC3)c(C)oc2c2ccccc12`: the activity change, negative = inhibition is -40.7% (active).
